From PubChem
The list is not random: actives were taken first. Their share in the collection is about 2.4%.
D2 ag-1: D2 dopamine receptor (human) agonism; P14416; hit rate 0.53% among 340,000; AID 485358; HEK293 T-REx D2 cells, calcium flux agonist mode; activation, % at 2 µM;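 active = activation over 3 SD above normal in the single-dose calcium agonist read, cut at about 30% in these data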
Target sequence (P14416 whole entry, looked up): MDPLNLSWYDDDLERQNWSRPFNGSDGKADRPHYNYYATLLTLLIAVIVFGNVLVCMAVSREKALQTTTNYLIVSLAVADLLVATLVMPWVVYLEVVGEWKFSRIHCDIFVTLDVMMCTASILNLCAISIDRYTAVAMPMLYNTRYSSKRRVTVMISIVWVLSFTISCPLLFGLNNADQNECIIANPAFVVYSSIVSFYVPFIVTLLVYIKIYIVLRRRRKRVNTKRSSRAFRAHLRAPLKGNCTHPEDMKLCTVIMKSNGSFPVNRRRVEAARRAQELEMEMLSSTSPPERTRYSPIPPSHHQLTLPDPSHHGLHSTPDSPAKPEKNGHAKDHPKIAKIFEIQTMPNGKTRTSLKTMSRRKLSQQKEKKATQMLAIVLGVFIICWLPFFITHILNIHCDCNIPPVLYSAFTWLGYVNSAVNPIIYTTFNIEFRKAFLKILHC
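HEK293 Trex D2 cells, tetracycline-induced, o/n 30 C 5% CO2; no-wash Ca dye, RT 30–90 min; 10-cycle baseline, 23 nl cpd added, kinetic Ca read 180 s; agonist hits = positive Ca response.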
D2 ag-2: activates the human D2 dopamine receptor; P14416; DiscoveRx PathHunter D2 beta-arrestin, luminescence, 90 min; 100% = 57 uM dopamine signal; activation, % (concentration not given with the values); hit rate 0.084% among 360,000; AID 624465; in the data active = activation above about 40%; inconclusive = between about 15% and that limit
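Agonist mode: compounds alone added to overnight-plated D2 PathHunter cells for 90 min at 37 C, with 57 uM final dopamine (EC100) defining full response. Beta-arrestin recruitment detected by chemiluminescent reagent, read after 1 h at ambient temperature.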
D2 antagonist: antagonizes the human D2 dopamine receptor; HEK293 TREx D2 cells, calcium flux, dopamine EC80; inhibition, % at 10 µM; hit rate 2% among 340,000; AID 485344; in the data active = inhibition above about 30%; inactive = below that, where a call was filed
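Calcium mobilization kinetics were recorded at 1 s intervals in tetracycline-induced HEK293 T-REx D2 cells, first for 180 s after compound addition and then 180 s after EC80 dopamine.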
D2 PAM-1: positively modulates the human D2 dopamine receptor allosterically; P14416; HEK293 T-REx D2, calcium flux, EC20 dopamine potentiation; potentiation, % at 10 µM; hit rate 0.34% among 340,000;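 active = potentiation over 3 SD above the plate norm, cut at about 30% in these data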
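Potentiation of an EC20 dopamine calcium response measured kinetically over 180 s, after a preceding 180 s compound-only read flagging agonists. Cells: inducible Hek293 Trex D2 line, 4000/well, cultured overnight at 30 C before dye loading.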
D2 PAM-2: potentiates the human D2 dopamine receptor allosterically; potentiation, % (no concentration beside the values); DiscoveRx D2 beta-arrestin cells, luminescence, 90 min; 100% = 57 uM dopamine signal; hit rate 0.23% among 360,000; P14416; in the data active = potentiation above about 50%; inconclusive = mostly about 30% to 49%
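D2 cells co-treated with compound plus 50 nM dopamine (EC20) for 90 min at 37 deg C to detect potentiation. Beta-arrestin recruitment was read as enzyme-fragment luminescence after 1 h at ambient temperature. Full response was set by 57 uM dopamine.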
D3 ag: confirmation of human D3 dopamine receptor agonists, beta-arrestin; shares compounds with D2 ag-1; DiscoveRx D3 beta-arrestin cells, luminescence, 90 min; Potency, µM (titrated, usually from 76.9 µM), hits mostly activators; hit rate 4% among 2,300; also: nearly all actives have a fitted effect of over 70% in size
D2 ag-3: D2 receptor agonism, beta-arrestin counterscreen. shares compounds with D2 ag-1. DiscoveRx PathHunter D2 beta-arrestin, luminescence, 90 min; response scale: percent relative to full dopamine signal. Potency, µM (titrated, usually from 76.9 µM), actives largely listed as activators. hit rate 5.9% among 2,300; also: nearly all actives have a fitted effect of over 70% in size
Of the large screens only hits and unclear results are named; the others gave an inactive call (follow-up assays come after a bar, where shown). Unless noted, calls follow the shape of the dose curve; as a rule, active = well fitted activation curve with a large enough effect; inconclusive = small, poorly fitted or top-dose-only effect; inactive = flat fitted curve, though single readings scatter.

COCc1cc(=O)n2c([nH]c3ccccc32)c1C#N	D2 antagonist 37 | D3 ag inactive | D2 ag-3 inactive
CCCCn1c(N)c(N(CCC(C)C)C(=O)CC2CCCC2)c(=O)[nH]c1=O	none
Cc1ccc(C)c(OCCCNCc2ccccc2)c1	none
COc1cc(NC(=O)CSc2ccc(-c3sc(C)nc3C)nn2)cc(OC)c1	none (no result: D2 ag-1, D2 ag-2, D2 antagonist, D2 PAM-2)
O=C(Nc1cccc(F)c1)c1ccccc1	none
CCC(=O)c1ccc(OCC(O)CN2CCN(c3ccccn3)CC2)cc1 (configuration not stated)	D2 ag-1 79.7, D2 ag-2 60.4, D2 antagonist 73.6 | D3 ag 0.891µM | D2 ag-3 2µM
C=CCn1c(COc2ccc(Cl)cc2)nnc1SCC(=O)Nc1ccc(S(N)(=O)=O)cc1	D2 ag-1 59.0 | D3 ag inactive | D2 ag-3 inactive
CCOc1cc2sc(N3CCC(C(=O)Nc4ccccc4C(=O)OC)CC3)nc2cc1Br	none (no result: D2 ag-2, D2 antagonist, D2 PAM-2)
O=C(CCCn1c(=O)c2sccc2n(Cc2ccc(Cl)cc2)c1=O)NCc1ccc2c(c1)OCO2	none (no result: D2 ag-2, D2 antagonist, D2 PAM-2)
CC(C)(C)OC(=O)N1CCC(CNC(=O)c2ccc(F)cc2)CC1	D2 ag-1 32.2 | D3 ag inactive | D2 ag-3 inactive
COc1ccccc1C1CCN(c2ccc(CO)cc2[N+](=O)[O-])CC1	none
CN(Cc1ccccc1)CC(O)COc1ccc(CNCCOc2cccnc2)cc1 (configuration not stated)	D2 ag-1 56, D2 ag-2 inconclusive, D2 antagonist 83 | D3 ag 1.4µM | D2 ag-3 inactive
COc1ccc(C)cc1NC(=S)N1CCN(c2ccccn2)CC1	D2 ag-1 57 | D3 ag inactive | D2 ag-3 inactive
CCOc1ccc(-n2cc(-c3ccccc3)c3c(N4CCC(C)CC4)ncnc32)cc1	none (no result: D2 ag-2, D2 antagonist, D2 PAM-2)
Cc1csc2nc(COC(=O)CNC(=O)c3ccccc3Cl)cc(=O)n12	none (no result: D2 ag-2, D2 antagonist, D2 PAM-2)
COc1ccccc1NC(=O)N1CCCC1C(=O)NCc1ccc2c(c1)OCO2 (configuration not stated)	none
CCCCOc1ccc(-c2nnn(CC(=O)c3c[nH]c4ccccc34)n2)cc1	D2 ag-1 56.0 | D3 ag inactive | D2 ag-3 inactive
CCOC(=O)Cc1csc(NC(=O)CN2CCOCC2)n1	none | D3 ag inactive | D2 ag-3 inactive
CC1(c2ccc(OC(F)F)cc2)NC(=O)N(CC(=O)Nc2cccnc2Cl)C1=O (configuration not stated)	none | D3 ag inactive | D2 ag-3 inactive
COc1ccc(Cl)cc1NC(=O)c1cnc2sc(N3CCOCC3)nn2c1=O	none (no result: D2 ag-2, D2 antagonist, D2 PAM-2)
CCOC(=O)N1CCN(CC(=O)Nc2ccc(Oc3ccccc3)cc2)CC1	D2 ag-1 56.3, D2 ag-2 44.1, D2 antagonist 43.3 | D3 ag inconclusive | D2 ag-3 inconclusive
C=CCNCc1cc(=O)n2c(-c3ccccc3)csc2n1	D2 ag-1 47.1 | D3 ag inactive | D2 ag-3 inactive
c1ccc(N2CCN(Cc3cnc(N4CCOCC4)s3)CC2)cc1	D2 ag-1 63.0, D2 antagonist 38.3 | D3 ag inactive | D2 ag-3 inconclusive
Cc1cc(CN2CCN(CC(=O)Nc3cc(Cl)ccc3-n3cncn3)CC2)no1	D2 ag-1 41 | D3 ag inactive | D2 ag-3 inactive
CSCCC(NC(=O)COc1ccccc1)C(=O)N1CC(C)OC(C)C1 (configuration not stated)	none | D3 ag inactive | D2 ag-3 inactive
COc1cccc(C(=O)N2CCN(CCCc3ccccc3)CC2)c1OC	none
CCn1c(=N)c(C(=O)NC2CCCCC2)cc2c(=O)n3cc(C)ccc3nc21	none (no result: D2 ag-2, D2 antagonist, D2 PAM-2)
COc1cc(NC(=O)C(C)(C)C)c(C(=O)OCC(=O)Nc2cc(C)on2)cc1OC	none (no result: D2 ag-1, D2 antagonist, D2 PAM-1)
CCOC(=O)C1CCN(CC(O)COc2ccc(C(=O)CC)cc2)CC1 (configuration not stated)	D2 ag-1 79.0, D2 ag-2 inconclusive, D2 antagonist 55.6 | D3 ag inactive | D2 ag-3 inconclusive
COc1ccc([N+](=O)[O-])cc1C(=O)C(=O)c1ccccc1	none
COc1cccc(C(=O)N2CCc3cc(OC)c(OC)cc3C2COc2ccc3c(C)cc(=O)oc3c2)c1 (configuration not stated)	none (no result: D2 ag-2, D2 antagonist, D2 PAM-2)
COc1ccccc1C(=O)N1CCC(N2CCN(c3ccccc3)CC2)CC1	D2 ag-1 78, D2 ag-2 inconclusive, D2 antagonist 69 | D3 ag inconclusive | D2 ag-3 inconclusive
CCOC(=O)c1ccc(NC(=O)Cc2ccc(-n3c(CC)nc4cccnc43)cc2)cc1	none (no result: D2 ag-2, D2 antagonist, D2 PAM-2)
Cc1cccc(NC(=O)Cn2c(=O)n(CC3CCC(C(=O)NCCc4ccccc4)CC3)c(=O)c3ccccc32)c1 (configuration not stated)	none (no result: D2 ag-2, D2 antagonist, D2 PAM-2)
CCCN1C(=O)/C(=C/c2c(NCCCOC(C)C)nc3c(C)cccn3c2=O)SC1=S	none | D3 ag inactive | D2 ag-3 inactive
CCCCn1c(N)c(N(CC)C(=O)c2cccc(OCc3ccccc3)c2)c(=O)[nH]c1=O	none | D3 ag inactive | D2 ag-3 inactive
Cc1cc(-c2cccs2)c2c(N)c(C(=O)c3ccc4c(c3)OCO4)sc2n1	D2 ag-1 40.7 | D3 ag inactive | D2 ag-3 inactive
Cc1cc(=O)oc(C)c1C(=O)NCCCN1CCN(c2ccccc2F)CC1	D2 ag-1 58, D2 antagonist 47 | D3 ag inconclusive | D2 ag-3 inactive
CCOC(=O)C1CCCN(C2CCN(Cc3nc(-c4ccccc4)no3)CC2)C1 (configuration not stated)	D2 ag-1 52 | D3 ag inactive | D2 ag-3 inactive
COc1ccc(Nc2sc(C(=O)c3ccc(Cl)cc3)c(N)c2C(=O)Nc2ccccc2OC)cc1	none | D3 ag inactive | D2 ag-3 inactive
CCOC(=O)C1CCCN(C2CCN(Cc3nc(Cc4ccccc4)no3)CC2)C1 (configuration not stated)	D2 antagonist 34 | D3 ag inactive | D2 ag-3 inactive
COc1ccc(/C=N/NC(=O)c2nnn(-c3nonc3N)c2CN(C)C2CCCCC2)cc1	D2 ag-1 56 | D3 ag inactive | D2 ag-3 inactive
O=C(NCC(c1cccnc1)N1CCN(Cc2ccccc2)CC1)C(=O)Nc1ccc(Cl)cc1 (configuration not stated)	none (no result: D2 ag-2, D2 antagonist, D2 PAM-1, D2 PAM-2)
